High-throughput results deposited in PubChem BioAssay by National Center for Advancing Translational Sciences (NCATS).
Only some compounds are listed: those with a hit (about 12% of all), similar ones and a draw of the others.
PLK1 PBD block: PLK1 (human) polo-box domain binding inhibition; Potency, µM, for inactives: max response, negative = inhibition, most hits filed as inhibitors; actives 2.8% (n = 360,000); Plk1 PBD binding of FITC phosphopeptide, fluorescence polarization; also: potency is read from the fitted curve at half-maximal effect; series mostly up to about 57 µM; % is scaled to controls: 0 for no effect and ±100 for the full control effect; nearly all actives have a fitted effect of over 65% in size
PI5P4K alpha inh: PI5P4K alpha (human) kinase inhibition | AID 652105 | actives 1.2% (n = 330,000) | P48426 | max response, % | PI5P4Kalpha enzyme, ADP-Glo luminescence, 60 min; hits give low values; active = max response of -50% or lower; inconclusive = between -30% and -50%; inactive = -30% or higher; also: value at the top dose of about 77 µM; % is scaled to controls: 0 for no effect and ±100 for the full control effect
Target sequence (P48426 whole entry, looked up): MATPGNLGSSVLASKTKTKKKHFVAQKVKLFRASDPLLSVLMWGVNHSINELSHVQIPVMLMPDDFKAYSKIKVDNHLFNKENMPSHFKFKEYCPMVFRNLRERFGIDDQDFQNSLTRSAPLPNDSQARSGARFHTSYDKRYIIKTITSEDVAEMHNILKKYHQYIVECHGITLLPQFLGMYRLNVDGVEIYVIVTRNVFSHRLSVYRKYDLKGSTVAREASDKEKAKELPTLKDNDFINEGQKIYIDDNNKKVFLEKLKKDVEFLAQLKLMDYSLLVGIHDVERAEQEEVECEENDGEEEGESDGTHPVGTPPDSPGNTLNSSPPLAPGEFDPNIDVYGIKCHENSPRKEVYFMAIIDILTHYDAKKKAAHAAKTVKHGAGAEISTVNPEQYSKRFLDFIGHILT
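Single end-point luminescence (ADP-Glo) quantified ADP from PI5P4Kalpha turnover; ATP 5 microM final, 1 h at RT, 0.1% CHAPS and 0.28 mM EGTA in HEPES pH 7.4.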
G9a block: blocks human histone lysine methyltransferase G9a; G9a H3K9 monomethylation, AlphaScreen, 2 h; actives 8.8% (n = 350,000); Q96KQ7; Potency, µM (titrated, usually from 102 µM), inactives show top-dose activity, negative = inhibition, actives largely listed as inhibitors; also: potency is read from the fitted curve at half-maximal effect; % is scaled to controls: 0 for no effect and ±100 for the full control effect; nearly all actives have a fitted effect of over 75% in size
Target sequence (Q96KQ7 913-1193 limits assumed): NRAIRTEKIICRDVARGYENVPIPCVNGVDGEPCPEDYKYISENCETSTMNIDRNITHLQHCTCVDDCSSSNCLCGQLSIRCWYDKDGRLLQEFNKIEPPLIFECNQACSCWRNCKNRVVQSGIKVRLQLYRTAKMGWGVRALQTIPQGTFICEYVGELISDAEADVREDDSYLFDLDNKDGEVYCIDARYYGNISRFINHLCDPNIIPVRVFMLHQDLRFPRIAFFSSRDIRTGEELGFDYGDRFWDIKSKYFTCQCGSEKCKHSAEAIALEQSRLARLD
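Chemiluminescent proximity detection of H3K9 monomethylation, read after 10 min bead incubation in the dark. Reaction: 20 nM G9a, 500 nM biotin-H3K9 peptide, 20 uM SAM cofactor, 2 h, room temperature, following 15 min enzyme-compound preincubation.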
HP1b binding inh: inhibitors of HP1-beta chromodomain binding to methylated histone tails; P83916; AlphaScreen HP1-beta / biotin-H3K9me3 peptide binding; Potency, µM (top dose mostly 114 µM), for inactives: at the top dose activity change, negative = inhibition, most hits filed as inhibitors; actives 0.56% (n = 390,000); AID 540317; also: potency is read from the fitted curve at half-maximal effect; nearly all actives have a fitted effect of over 70% in size
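AlphaScreen: HP1-beta (50 nM) preformed 30 min with biotin-H3(1-18)K9me3 peptide (50 nM) in PBS pH 7.4, 0.01% Tween-20. Compound added for 30 min at RT, then streptavidin donor/nickel chelate acceptor beads (10 ug/mL) for 30 min.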
JMJD2A Tudor inh: blocks the human JMJD2A Tudor domain | actives 4.4% (n = 390,000) | Potency, µM (doses to about 114 µM), for inactives: top-dose activity change, negative = inhibition, usual class: inhibitors | AlphaScreen JMJD2A-Tudor / H3K4me3 peptide binding | O75164; also: potency is read from the fitted curve at half-maximal effect; % is scaled to controls: 0 for no effect and ±100 for the full control effect; nearly all actives have a fitted effect of over 50% in size
BAZ2B inh: inhibitors of human BAZ2B bromodomain; Q9UIF8; AlphaScreen BAZ2B-H3K14Ac peptide displacement; Potency, µM (top dose mostly 114 µM), for the others: at the highest dose activity change, negative = inhibition, usual class: inhibitors; actives 4.4% (n = 360,000); also: potency is read from the fitted curve at half-maximal effect; % is scaled to controls: 0 for no effect and ±100 for the full control effect; nearly all actives have a fitted effect of over 60% in size
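BAZ2B (50 nM) with biotin-H3(5-23)K14Ac peptide (50 nM) in PBS pH 7.4, 0.01% Tween-20, preformed 30 min, then compound 30 min at room temperature; top concentration 110uM. AlphaScreen streptavidin donor/nickel chelate acceptor beads (10 ug/mL final), 20 min dark, signal read.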
The depositor's hits bear a star; ? = inconclusive; nt = no result shown; [ ] = remark or other dose. Unless noted, calls follow the shape of the dose curve; as a rule, active = well fitted curve in the direction sought with a large enough effect; inconclusive = small, poorly fitted or top-dose-only effect, or another doubt; inactive = no such curve, though single readings can be large; an effect the other way counts as inactive or inconclusive.

SMILES	PLK1 PBD block	PI5P4K alpha inh	G9a block	HP1b binding inh	JMJD2A Tudor inh	BAZ2B inh
Cn1nnnc1SCC(=O)N1N=C(c2ccc(Cl)cc2)CC1c1ccco1 (centres undefined)	-3%	1	nt	4%	-26%	nt
CCN1C(=O)/C(=C\c2ccc(-c3ccc([N+](=O)[O-])cc3OC)o2)SC1=Nc1cccc(C(=O)O)c1	21µM*	-50*	11µM*	28µM*	56µM*	50µM*
COc1ccc(/C=C/C(=O)NC(=S)Nc2cc([N+](=O)[O-])ccc2O)cc1OC	-10%	-25	28µM*	?	89µM*	?
CC(=O)N1c2ccc(S(=O)(=O)N3CCC(C(=O)Nc4cccc(Cl)c4)CC3)cc2CC1C (centres undefined)	5%	-2	28%[59 µM]	44%	-2%	-20%
COc1ccc(Nc2ncc(C(=O)Nc3ccc(F)cc3F)c3ccccc23)cc1	nt	nt	-24%[59 µM]	46%	-8%	-2%
O=C(NNC(=S)Nc1ccccc1)C1CC1	-12%	nt	-5%	40%	-5%	-3%
COc1ccc(N2CCN(S(=O)(=O)c3ccc4c(c3)CCCC4)CC2)c([N+](=O)[O-])c1	-5%	nt	18µM*	?	?	?
CC(=O)CCc1ccc(OCC(O)CNC2CCCc3ccccc32)cc1 (centres undefined)	3%	2	?	-42%	3.5µM*	?
O=[N+]([O-])c1ccc(C=NNc2ccc(S(=O)(=O)O)cc2)cc1	-6%	-29	nt	2%[57 µM]	79µM*	nt
CCOC(=O)C(=NCC1CCCO1)NNc1cc(Cl)ccc1Cl (centres undefined)	-16%	39	35µM*	2%	?	?
CCNc1ncc2nc(CCc3ccccc3)c(=O)n(C)c2n1	nt	nt	-2%[12.7 µM]	nt	nt	nt
O=C(Cn1cc2c(n1)CCCC2)Nc1cc(C(F)(F)F)ccc1Cl	nt	nt	3%[59 µM]	21%	-1%	3%
O=C(O)c1cccc(Nc2nc3ccccc3nc2NS(=O)(=O)c2ccccc2)c1	?	-18	nt	20%	7%	nt
COC1=C(Br)C(=O)c2ncccc2C1=O	1.9µM*	?	nt	10µM*	6.3µM*	nt
COc1ccc(/C(O)=C2/C(=O)C(=O)N(CCN(C)C)C2c2ccc(C)cc2)cc1Cl (centres undefined)	-4%	2	89µM*	34%	-9%	-6%
COc1ccc(NC(=O)CSc2n[nH]c(CNc3cccc(C)c3)n2)cc1	-7%	2	?	26%	-23%	-27%
Cc1ccccc1Nc1nnc(-c2ccc(C)c(S(=O)(=O)N3CCN(C)CC3)c2)c2ccccc12	nt	nt	-27%[59 µM]	4%	-19%	-36%
Fc1cccc(Nc2ncnc3sc4c(c23)CCC4)c1	3%	3	20µM*	38%	-6%	6%
CCOc1ccc(-c2nc(S(=O)(=O)c3ccccc3)c(NC)o2)cc1	3%	-3	53%	30%	-3%	1%
COc1ccccc1-c1nnc(C2CCN(S(=O)(=O)c3ccc(F)c(C)c3)CC2)o1	nt	nt	?	23%	-27%	-12%
COc1cc(OC)cc(-c2n[nH]c(=S)n2-c2ccc3c(c2)OCO3)c1	-5%	2	1.8µM*	-3%	20µM*	-11%
O=C(Nc1ccc(Cl)c(C(F)(F)F)c1)c1nc2ccccc2nc1N1CCCCC1	nt	nt	-35%[59 µM]	7%	-31%	-34%
CC(=O)Nc1cccc(-c2nc3ccccc3c(=O)o2)c1	-9%	-2	11µM*	58%	-9%	1%
CC(=O)c1ccc2c(c1)C1C=CCC1C(c1cc3c(cc1Br)OCO3)N2 (centres undefined)	-18%	-7	25%[2.33 µM]	10%	-31%	-32%
CC(=O)NC1=NC(=O)/C(=C/c2cc(C)n(-c3ccc(NC(C)=O)cc3)c2C)S1	18%	3	?	43%	-8%	?
SMILES	PLK1 PBD block	PI5P4K alpha inh	G9a block	HP1b binding inh	JMJD2A Tudor inh	BAZ2B inh
O=C(c1nn2c(C(F)(F)F)cc(-c3ccccc3)nc2c1Cl)N1CCOCC1	-11%	2	20%	31%	-1%	14%
O=[N+]([O-])/C(C(Cl)=C(Cl)Cl)=C(\Nc1ccc(F)cc1)n1cncn1	nt	nt	8.9µM*	nt	nt	28µM*
Cc1ccc(CNC(=O)CSc2ncc(C(=O)Nc3ccccc3)c(=O)n2C)cc1	-4%	5	-4%	24%	-10%	11%
COc1ccc(CCn2c(-c3ccncc3)n[nH]c2=S)cc1OC	-16%	-9	?	-9%	?	-33%
CCOC(=O)c1c(-c2ccccc2)oc2ccc(OCC(O)CNCCN(C)C)cc12 (centres undefined)	-3%	17	0%[2.33 µM]	-15%	?	?
COC(=O)CSc1ncnc2c1sc1nc(-c3ccco3)c3c(c12)CC(C)(C)OC3	nt	nt	?	nt	nt	50µM*
COCCN(C(=O)COC(=O)c1ccccc1Nc1ccccc1)c1c(N)n(Cc2ccccc2)c(=O)[nH]c1=O	1%	1	14µM*	11%	-23%	-3%
CC(=O)C1=C(c2cccc([N+](=O)[O-])c2)N(C(C)=O)n2c(C)nnc2S1	-27%	-2	10µM*	20%	-36%	?
CCNc1nc(NCc2ccc(F)cc2)c2cnn(C)c2n1	nt	nt	-4%[59 µM]	20%	50µM*	-12%
O=C(COc1ccc(/C=N/NS(=O)(=O)c2ccccc2)cc1)N1CCOCC1	-11%	0	40µM*	11%	1%	1%
Cc1ccc2nc(-c3ccc(C)o3)c(Nc3ccc4c(c3)OCCO4)n2c1	nt	nt	4.5µM*	7%	?	?
C#CCOCCOCCOCCNc1nc(N2CCN(C(=O)CCCCCCCCCCNC(=O)[C@H]([C@@H](C)CC)n3cc(CCCCN=C(N)N)nn3)CC2)nc(N2CCN(C(=O)CCCCCCCCCCNC(=O)[C@H](CCCCN)n3cc(C)nn3)CC2)n1	-23%	-89*	0%[2.33 µM]	35µM*	22µM*	50µM*
CC(C)Cc1nnc(NC(=O)CS(=O)(=O)Cc2ccccc2)s1	24µM*	0	8.9µM*	-5%	-18%	-22%
O=C(NCc1ccccc1)c1ccc(NC(=O)C2CCCO2)cc1 (centres undefined)	9%	1	20µM*	36%	-6%	-31%
CC(=O)Oc1ccc(/C=N/NS(=O)(=O)c2ccc(C)cc2)c(OC(C)=O)c1	-11%	-1	40µM*	29%	-20%	-22%
COc1ccc(C(=O)NNC(=S)NC(=O)c2ccc(OC)cc2)cc1	-2%	0	nt	54%	-22%	2%
Cc1ccc(-c2nnc(SCC(=O)CC(=O)Nc3ccccc3)n2C)cc1	-12%	1	-21%[59 µM]	57%	-13%[57.1 µM]	-4%
O=C(CSc1oc(-c2ccc(F)cc2)nc1S(=O)(=O)c1ccc(F)cc1)NCC1CCCO1 (centres undefined)	4%	2	?	8%	-17%	8%
COc1ccc(CNC(=O)CN2C(=O)COc3ccc(S(=O)(=O)N4CCC(C)CC4)cc32)cc1	30µM*	-6	17%[59 µM]	10%	-23%	-11%
Cc1ccc2cc(C)c3nnc(SCc4ccc(C(=O)O)cc4)n3c2c1C	?	2	nt	27%	40µM*	?
CCOc1ccc(CNC(=O)C2CCN(S(=O)(=O)c3cn(C)cn3)CC2)cc1OC	nt	nt	?	-13%	0%	-12%
COc1cc(O)c(C(CCN2CCCC2)c2ccc3c(c2)OCO3)c(OC)c1 (centres undefined)	0%	-2	-1%[12.7 µM]	-9%	?	?
CCOc1ccc(CNCCCSc2nnnn2C)cc1OC	nt	nt	1%[59 µM]	11%	-24%	-10%
CCOc1ccc(N=C2NC(=O)/C(=C/C(=O)OC)S2)cc1	-7%	4	12%[59 µM]	32%	-20%[57.1 µM]	-5%
CC(=O)Nc1ccc(/C(C)=N/NC(=O)c2ccc(F)cc2)cc1	?	1	8%	-7%	89µM*	3%
COc1ccc(Cl)cc1C(=O)OCC(=O)c1ccc[nH]1	-13%	2	4%[59 µM]	16%	-16%	4%
